# Reference: article PMC7862700, “An all-to-all approach to the identification of sequence-specific readers for epigenetic DNA modifications on cytosine”
# Key:
# Assay in all cases: DAPPL (digital affinity profiling via proximity ligation, sequencing); 10 mM Tris-HCl pH 7.5, 50 mM NaCl, 1 mM DTT, 4% glycerol, room temperature, 30 min; GST-TFs on glutathione beads, 16-mer random dsDNA library, 0.1% formaldehyde crosslink after washing; high values mean tight binding
# FLI1 = target: T1, FLI1 (Homo sapiens, UniProt Q01543 1-452); conditions: protein: recombinant; tags: N-terminal GST; dsDNA, one strand shown
# T1 sequence: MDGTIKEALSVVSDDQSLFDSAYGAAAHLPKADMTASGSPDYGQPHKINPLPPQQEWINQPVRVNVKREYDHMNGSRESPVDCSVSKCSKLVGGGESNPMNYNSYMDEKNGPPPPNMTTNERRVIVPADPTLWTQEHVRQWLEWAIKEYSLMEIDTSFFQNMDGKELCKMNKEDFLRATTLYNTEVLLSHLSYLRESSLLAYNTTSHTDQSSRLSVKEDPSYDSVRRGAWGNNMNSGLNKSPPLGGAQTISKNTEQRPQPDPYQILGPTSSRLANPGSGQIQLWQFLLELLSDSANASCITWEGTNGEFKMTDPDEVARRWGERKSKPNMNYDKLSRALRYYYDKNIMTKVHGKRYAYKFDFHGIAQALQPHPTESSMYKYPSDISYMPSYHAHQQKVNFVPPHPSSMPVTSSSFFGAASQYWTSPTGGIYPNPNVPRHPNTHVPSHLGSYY
# In short: (§1)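 Binding signal is defined as a hexamer's read frequency for one factor over its frequency for the tag-only sample. To obtain reads, GST-fused human transcription factors were expressed in yeast, captured on glutathione beads, barcoded with DNA and pooled with that sample. Pools met 200 nmole of a 16-mer random double-stranded DNA library in Tris/NaCl/DTT/glycerol buffer for 30 min at room temperature before washing, 0.1% formaldehyde crosslinking, proximity ligation (BsaI/T4 ligase, 1 h, 37 °C), PCR and Illumina NextSeq500 sequencing.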
# ELK1 = target: T2, ELK1 (Homo sapiens, UniProt P19419 1-428); conditions: protein: recombinant; tags: N-terminal GST; dsDNA, one strand shown
# T2 sequence: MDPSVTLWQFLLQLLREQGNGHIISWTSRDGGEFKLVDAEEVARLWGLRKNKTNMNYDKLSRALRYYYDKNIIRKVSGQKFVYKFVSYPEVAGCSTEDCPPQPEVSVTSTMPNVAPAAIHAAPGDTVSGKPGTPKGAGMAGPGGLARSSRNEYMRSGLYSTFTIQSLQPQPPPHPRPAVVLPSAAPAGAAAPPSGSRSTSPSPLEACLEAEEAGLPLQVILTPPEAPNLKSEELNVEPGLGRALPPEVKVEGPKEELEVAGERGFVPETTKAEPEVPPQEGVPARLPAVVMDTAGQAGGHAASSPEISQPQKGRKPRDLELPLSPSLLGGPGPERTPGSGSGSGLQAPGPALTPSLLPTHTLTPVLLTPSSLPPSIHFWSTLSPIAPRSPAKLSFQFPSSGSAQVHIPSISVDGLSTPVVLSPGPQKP
# In short: as §1
# GABPA = target: T3, GABPA (Homo sapiens, UniProt Q06546 1-454); conditions: protein: recombinant; tags: N-terminal GST; dsDNA, one strand shown
# T3 sequence: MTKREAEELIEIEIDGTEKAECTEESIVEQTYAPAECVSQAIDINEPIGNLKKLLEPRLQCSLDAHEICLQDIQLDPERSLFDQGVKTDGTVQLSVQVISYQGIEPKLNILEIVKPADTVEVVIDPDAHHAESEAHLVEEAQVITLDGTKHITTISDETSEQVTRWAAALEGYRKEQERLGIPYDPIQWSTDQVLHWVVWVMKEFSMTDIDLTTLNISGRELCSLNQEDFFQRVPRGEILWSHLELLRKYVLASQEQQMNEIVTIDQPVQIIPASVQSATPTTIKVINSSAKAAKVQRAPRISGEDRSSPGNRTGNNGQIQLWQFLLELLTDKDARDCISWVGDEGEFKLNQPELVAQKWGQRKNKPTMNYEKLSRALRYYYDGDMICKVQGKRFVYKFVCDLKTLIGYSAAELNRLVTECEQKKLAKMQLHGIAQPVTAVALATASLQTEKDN
# In short: as §1
# ERG = target: T4, ERG (Homo sapiens, UniProt P11308 1-479); conditions: protein: recombinant; tags: N-terminal GST; dsDNA, one strand shown
# T4 sequence: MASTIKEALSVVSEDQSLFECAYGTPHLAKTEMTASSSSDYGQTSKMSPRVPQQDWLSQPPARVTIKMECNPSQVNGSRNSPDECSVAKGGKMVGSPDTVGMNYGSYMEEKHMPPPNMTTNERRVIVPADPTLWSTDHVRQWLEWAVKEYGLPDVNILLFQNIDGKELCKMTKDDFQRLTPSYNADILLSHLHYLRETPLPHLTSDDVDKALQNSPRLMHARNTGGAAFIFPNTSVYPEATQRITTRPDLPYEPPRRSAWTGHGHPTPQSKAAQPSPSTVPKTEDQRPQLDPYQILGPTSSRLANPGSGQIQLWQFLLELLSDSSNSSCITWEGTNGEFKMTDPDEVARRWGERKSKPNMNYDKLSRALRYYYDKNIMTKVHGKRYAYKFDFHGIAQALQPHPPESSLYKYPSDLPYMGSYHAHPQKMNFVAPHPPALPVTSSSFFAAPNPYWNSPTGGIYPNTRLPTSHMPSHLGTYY
# In short: as §1
# ELF1 = ELF1 (Homo sapiens, UniProt P32519 1-619); conditions: protein: recombinant; tags: N-terminal GST; dsDNA, one strand shown
# Chain of ELF1 (P32519 whole entry): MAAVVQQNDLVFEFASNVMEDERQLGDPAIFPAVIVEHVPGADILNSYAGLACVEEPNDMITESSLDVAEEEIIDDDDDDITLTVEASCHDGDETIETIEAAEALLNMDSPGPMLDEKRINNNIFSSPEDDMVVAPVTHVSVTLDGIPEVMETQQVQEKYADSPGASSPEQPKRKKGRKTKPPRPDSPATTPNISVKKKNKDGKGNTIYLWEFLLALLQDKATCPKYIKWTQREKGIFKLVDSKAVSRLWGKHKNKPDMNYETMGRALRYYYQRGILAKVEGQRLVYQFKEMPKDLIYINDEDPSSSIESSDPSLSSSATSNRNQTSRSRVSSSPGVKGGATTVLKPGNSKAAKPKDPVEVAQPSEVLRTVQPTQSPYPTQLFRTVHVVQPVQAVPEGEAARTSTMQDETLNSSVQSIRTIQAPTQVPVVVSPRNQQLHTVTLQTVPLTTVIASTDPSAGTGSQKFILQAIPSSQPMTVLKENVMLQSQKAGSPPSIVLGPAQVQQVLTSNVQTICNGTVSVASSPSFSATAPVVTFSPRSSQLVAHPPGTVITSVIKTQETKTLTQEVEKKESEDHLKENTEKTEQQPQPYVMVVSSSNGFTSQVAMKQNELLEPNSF
# In short: as §1
# EHF = target: T5, EHF (Homo sapiens, UniProt Q9NZC4 1-300); conditions: protein: recombinant; tags: N-terminal GST; dsDNA, one strand shown
# T5 sequence: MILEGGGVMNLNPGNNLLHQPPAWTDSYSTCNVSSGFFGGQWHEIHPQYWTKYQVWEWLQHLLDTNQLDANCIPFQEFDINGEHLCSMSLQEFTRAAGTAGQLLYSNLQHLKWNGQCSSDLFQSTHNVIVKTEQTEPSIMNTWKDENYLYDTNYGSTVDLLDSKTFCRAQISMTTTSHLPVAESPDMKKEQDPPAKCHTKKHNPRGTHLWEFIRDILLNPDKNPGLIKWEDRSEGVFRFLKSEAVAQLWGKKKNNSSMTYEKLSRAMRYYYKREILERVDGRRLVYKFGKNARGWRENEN
# In short: as §1
# SPI1 = SPI1 (Homo sapiens, UniProt P17947 1-270); conditions: protein: recombinant; tags: N-terminal GST; dsDNA, one strand shown
# In short: as §1
# SPIB = SPIB (Homo sapiens, UniProt Q01892 1-262); conditions: protein: recombinant; tags: N-terminal GST; dsDNA, one strand shown
# Chain of SPIB (Q01892 whole entry): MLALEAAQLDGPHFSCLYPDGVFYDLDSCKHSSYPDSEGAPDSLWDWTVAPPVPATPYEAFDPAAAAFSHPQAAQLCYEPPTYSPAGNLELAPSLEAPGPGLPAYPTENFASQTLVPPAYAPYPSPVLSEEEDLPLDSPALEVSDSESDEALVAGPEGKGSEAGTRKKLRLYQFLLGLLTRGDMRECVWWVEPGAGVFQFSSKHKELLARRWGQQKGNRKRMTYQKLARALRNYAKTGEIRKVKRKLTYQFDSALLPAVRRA
# In short: as §1
# ELK3 = target: T6, ELK3 (Homo sapiens, UniProt P41970 1-407); conditions: protein: recombinant; tags: N-terminal GST; dsDNA, one strand shown
# T6 sequence: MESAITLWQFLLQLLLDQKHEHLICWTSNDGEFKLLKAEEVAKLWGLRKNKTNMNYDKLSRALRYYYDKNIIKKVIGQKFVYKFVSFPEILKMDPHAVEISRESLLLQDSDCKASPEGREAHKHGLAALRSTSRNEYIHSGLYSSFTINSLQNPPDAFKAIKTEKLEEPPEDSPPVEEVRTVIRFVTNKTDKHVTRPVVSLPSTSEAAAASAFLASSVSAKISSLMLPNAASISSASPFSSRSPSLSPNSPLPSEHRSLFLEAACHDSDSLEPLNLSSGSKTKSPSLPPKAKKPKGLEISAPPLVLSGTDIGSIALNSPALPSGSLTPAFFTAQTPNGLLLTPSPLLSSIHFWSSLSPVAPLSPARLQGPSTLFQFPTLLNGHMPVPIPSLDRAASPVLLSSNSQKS
# In short: as §1
# FEV = target: T7, FEV (Homo sapiens, UniProt Q99581 1-238); conditions: protein: recombinant; tags: N-terminal GST; dsDNA, one strand shown
# T7 sequence: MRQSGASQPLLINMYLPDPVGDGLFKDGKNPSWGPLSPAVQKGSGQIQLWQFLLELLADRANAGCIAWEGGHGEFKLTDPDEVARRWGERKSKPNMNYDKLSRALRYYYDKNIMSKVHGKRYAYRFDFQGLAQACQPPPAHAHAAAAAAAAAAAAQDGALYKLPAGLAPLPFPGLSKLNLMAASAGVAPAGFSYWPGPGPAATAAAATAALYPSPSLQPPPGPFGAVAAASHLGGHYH
# In short: as §1
# ETV5 = ETV5 (Homo sapiens, UniProt P41161 1-510); conditions: protein: recombinant; tags: N-terminal GST; dsDNA, one strand shown
# Chain of ETV5 (P41161 whole entry): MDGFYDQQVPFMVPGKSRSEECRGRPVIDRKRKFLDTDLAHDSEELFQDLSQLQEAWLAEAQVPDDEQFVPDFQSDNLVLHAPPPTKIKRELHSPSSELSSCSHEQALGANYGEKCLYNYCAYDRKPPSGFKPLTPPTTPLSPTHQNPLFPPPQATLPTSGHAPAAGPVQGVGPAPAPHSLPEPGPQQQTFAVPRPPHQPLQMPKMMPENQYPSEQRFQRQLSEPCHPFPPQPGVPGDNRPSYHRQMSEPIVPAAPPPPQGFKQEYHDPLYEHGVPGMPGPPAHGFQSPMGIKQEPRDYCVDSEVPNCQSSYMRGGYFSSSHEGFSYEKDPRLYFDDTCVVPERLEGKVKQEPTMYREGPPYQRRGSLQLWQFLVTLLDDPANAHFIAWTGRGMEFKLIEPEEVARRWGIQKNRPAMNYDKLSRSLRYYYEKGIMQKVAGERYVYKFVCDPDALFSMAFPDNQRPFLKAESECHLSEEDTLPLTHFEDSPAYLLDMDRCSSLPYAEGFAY
# In short: as §1
# HSF1 = HSF1 (Homo sapiens, UniProt Q00613 1-529); conditions: protein: recombinant; tags: N-terminal GST; chain copies: 3; dsDNA, one strand shown
# Chain of HSF1 (Q00613 whole entry): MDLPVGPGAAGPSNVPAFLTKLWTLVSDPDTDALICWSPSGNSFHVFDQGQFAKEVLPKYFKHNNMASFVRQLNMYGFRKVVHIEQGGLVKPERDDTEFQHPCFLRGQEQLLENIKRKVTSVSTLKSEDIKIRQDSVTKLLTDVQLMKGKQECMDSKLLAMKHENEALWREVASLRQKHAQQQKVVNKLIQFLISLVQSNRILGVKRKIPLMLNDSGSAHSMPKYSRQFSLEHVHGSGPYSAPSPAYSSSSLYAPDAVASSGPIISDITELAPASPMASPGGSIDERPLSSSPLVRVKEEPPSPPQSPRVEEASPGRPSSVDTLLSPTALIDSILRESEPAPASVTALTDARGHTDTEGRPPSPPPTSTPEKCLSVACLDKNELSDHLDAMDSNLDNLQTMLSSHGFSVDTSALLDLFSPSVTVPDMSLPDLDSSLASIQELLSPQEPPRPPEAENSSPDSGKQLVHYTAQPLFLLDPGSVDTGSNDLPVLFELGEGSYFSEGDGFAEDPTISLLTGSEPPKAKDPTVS
# In short: as §1
# SPIC = target: T8, SPIC (Homo sapiens, UniProt Q8N5J4 1-248); conditions: protein: recombinant; tags: N-terminal GST; dsDNA, one strand shown
# T8 sequence: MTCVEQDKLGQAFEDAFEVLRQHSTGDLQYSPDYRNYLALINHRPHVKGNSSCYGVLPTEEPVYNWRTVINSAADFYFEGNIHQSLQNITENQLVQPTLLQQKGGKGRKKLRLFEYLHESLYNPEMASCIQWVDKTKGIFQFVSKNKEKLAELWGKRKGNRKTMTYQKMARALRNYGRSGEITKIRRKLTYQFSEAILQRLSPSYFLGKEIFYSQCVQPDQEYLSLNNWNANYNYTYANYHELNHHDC
# In short: as §1
# ELF4 = ELF4 (Homo sapiens, UniProt Q99607 1-663); conditions: protein: recombinant; tags: N-terminal GST; dsDNA, one strand shown
# Chain of ELF4 (Q99607 whole entry): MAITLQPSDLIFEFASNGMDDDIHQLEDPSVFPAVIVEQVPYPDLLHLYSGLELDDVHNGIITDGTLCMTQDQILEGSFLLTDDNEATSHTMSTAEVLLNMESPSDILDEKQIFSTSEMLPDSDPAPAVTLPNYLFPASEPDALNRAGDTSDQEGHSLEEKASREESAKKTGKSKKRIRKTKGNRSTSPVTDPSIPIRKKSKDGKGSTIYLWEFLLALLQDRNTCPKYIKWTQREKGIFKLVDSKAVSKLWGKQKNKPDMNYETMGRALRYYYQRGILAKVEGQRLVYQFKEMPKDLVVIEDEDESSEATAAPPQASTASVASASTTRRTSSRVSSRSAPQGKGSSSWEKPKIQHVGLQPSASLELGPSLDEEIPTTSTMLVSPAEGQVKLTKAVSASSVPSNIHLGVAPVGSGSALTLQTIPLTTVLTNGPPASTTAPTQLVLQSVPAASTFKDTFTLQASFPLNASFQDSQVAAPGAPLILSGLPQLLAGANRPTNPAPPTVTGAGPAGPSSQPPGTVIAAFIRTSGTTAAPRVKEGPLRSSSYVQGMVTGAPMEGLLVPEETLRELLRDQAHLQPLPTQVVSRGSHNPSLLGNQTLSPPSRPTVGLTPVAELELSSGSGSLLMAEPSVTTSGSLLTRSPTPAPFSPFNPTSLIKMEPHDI
# In short: as §1
# ELK4 = target: T9, ELK4 (Homo sapiens, UniProt P28324-2 1-405); conditions: protein: recombinant; tags: N-terminal GST; dsDNA, one strand shown
# T9 sequence: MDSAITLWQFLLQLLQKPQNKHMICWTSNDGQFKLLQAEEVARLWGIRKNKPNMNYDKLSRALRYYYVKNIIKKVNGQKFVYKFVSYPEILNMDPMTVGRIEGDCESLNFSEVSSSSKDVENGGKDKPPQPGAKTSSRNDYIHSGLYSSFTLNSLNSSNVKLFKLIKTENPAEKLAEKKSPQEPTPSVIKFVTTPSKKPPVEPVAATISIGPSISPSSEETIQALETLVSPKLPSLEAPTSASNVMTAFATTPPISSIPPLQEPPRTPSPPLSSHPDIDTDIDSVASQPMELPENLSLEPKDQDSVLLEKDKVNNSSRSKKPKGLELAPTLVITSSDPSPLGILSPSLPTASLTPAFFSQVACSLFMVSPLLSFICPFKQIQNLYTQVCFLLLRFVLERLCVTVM
# In short: as §1
# ETV2 = target: T10, ETV2 (Homo sapiens, UniProt O00321 1-342); conditions: protein: recombinant; tags: N-terminal GST; dsDNA, one strand shown
# T10 sequence: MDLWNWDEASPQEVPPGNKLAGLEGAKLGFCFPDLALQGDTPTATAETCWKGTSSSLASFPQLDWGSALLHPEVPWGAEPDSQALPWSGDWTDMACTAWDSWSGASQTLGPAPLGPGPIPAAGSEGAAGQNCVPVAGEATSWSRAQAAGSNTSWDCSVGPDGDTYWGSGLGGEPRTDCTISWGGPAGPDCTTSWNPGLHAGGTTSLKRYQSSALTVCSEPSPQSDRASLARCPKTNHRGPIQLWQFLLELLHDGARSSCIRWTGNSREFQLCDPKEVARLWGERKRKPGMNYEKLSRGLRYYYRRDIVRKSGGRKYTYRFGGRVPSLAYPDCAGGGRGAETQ
# In short: as §1
# ELF3 = target: T11, ELF3 (Homo sapiens, UniProt P78545 1-371); conditions: protein: recombinant; tags: N-terminal GST; dsDNA, one strand shown
# T11 sequence: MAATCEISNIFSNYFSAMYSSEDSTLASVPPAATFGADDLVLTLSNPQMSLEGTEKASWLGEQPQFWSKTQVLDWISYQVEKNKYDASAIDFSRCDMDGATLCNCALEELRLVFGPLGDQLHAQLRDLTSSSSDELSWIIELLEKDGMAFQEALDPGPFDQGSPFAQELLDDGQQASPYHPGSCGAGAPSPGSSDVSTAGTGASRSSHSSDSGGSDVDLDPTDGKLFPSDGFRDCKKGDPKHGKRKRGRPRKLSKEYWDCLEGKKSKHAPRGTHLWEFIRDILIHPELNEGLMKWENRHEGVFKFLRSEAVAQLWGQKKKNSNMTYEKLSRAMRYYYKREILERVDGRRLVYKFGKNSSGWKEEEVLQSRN
# In short: as §1
# CRX = CRX (Homo sapiens, UniProt O43186 1-299); conditions: protein: recombinant; tags: N-terminal GST; dsDNA, one strand shown
# Chain of CRX (O43186 whole entry): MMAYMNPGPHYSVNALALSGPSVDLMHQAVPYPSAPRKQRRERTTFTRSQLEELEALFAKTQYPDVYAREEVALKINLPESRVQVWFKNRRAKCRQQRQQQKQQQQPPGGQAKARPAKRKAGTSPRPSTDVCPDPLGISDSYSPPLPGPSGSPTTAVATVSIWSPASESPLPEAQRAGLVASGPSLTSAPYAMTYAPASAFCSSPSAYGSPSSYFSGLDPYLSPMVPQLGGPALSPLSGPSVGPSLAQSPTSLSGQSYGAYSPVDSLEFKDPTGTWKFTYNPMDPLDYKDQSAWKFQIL
# In short: as §1
# ETV1 = ETV1 (Homo sapiens, UniProt P50549 1-477); conditions: protein: recombinant; tags: N-terminal GST; dsDNA, one strand shown
# Chain of ETV1 (P50549 whole entry): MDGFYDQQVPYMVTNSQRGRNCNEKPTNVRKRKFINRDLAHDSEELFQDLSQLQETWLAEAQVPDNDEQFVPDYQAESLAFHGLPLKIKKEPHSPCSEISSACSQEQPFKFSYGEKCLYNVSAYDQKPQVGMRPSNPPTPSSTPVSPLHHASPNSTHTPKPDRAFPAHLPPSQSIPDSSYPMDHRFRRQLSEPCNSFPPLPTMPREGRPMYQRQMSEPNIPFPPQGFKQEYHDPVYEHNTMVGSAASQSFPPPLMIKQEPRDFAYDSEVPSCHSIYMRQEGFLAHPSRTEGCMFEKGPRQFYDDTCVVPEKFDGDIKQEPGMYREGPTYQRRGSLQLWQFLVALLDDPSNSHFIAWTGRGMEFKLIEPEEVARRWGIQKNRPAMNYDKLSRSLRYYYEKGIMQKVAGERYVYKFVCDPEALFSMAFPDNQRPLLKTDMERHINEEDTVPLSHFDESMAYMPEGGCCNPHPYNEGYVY
# In short: as §1
sequence,measurement,setting,value
CATCTC,binding signal,FLI1,"1.42 fold enrichment (6-mer frequency, TF over GST control)"
same,binding signal,ELK1,"1.3 fold enrichment (6-mer frequency, TF over GST control)"
same,binding signal,GABPA,"1.34 fold enrichment (6-mer frequency, TF over GST control)"
same,binding signal,ERG,"1.24 fold enrichment (6-mer frequency, TF over GST control)"
same,binding signal,ELF1,"1.37 fold enrichment (6-mer frequency, TF over GST control)"
same,binding signal,EHF,"1.31 fold enrichment (6-mer frequency, TF over GST control)"
same,binding signal,SPI1,"1.36 fold enrichment (6-mer frequency, TF over GST control)"
same,binding signal,SPIB,"1.26 fold enrichment (6-mer frequency, TF over GST control)"
same,binding signal,ELK3,"1.22 fold enrichment (6-mer frequency, TF over GST control)"
same,binding signal,FEV,"1.2 fold enrichment (6-mer frequency, TF over GST control)"
same,binding signal,ETV5,"1.29 fold enrichment (6-mer frequency, TF over GST control)"
same,binding signal,HSF1,"1.26 fold enrichment (6-mer frequency, TF over GST control)"
same,binding signal,SPIC,"1.46 fold enrichment (6-mer frequency, TF over GST control)"
same,binding signal,ELF4,"1.26 fold enrichment (6-mer frequency, TF over GST control)"
same,binding signal,ELK4,"1.42 fold enrichment (6-mer frequency, TF over GST control)"
same,binding signal,ETV2,"1.4 fold enrichment (6-mer frequency, TF over GST control)"
same,binding signal,ELF3,"1.23 fold enrichment (6-mer frequency, TF over GST control)"
same,binding signal,CRX,"1.16 fold enrichment (6-mer frequency, TF over GST control)"
same,binding signal,ETV1,"1.26 fold enrichment (6-mer frequency, TF over GST control)"
